Test results reported in PubChem BioAssay.

tested on: PRMT1 (protein arginine N-methyltransferase 1); assay: small molecules binding arginine methyltransferase PRMT1 – biochemical, small-molecule microarray, 635 nm fluorescence, primary screen (AID 1088); settings: higher = more signal

**Q.** With `CC1CC/C=C\[C@H]2OC34C=CCN(c5ccc6ccccc6c5)C(=O)[C@H]3N(C(CO)C(C)C)C(=O)[C@@H]4C2C(=O)O1` (stereo not given in full) as the compound, how does the composite z-score read?
**A.** 0.445

**Q.** Which composite z-score does the source give for `COCCOC(=O)N1C(=O)[C@@]2(c3cc(C#CCC(C(=O)OC)C(=O)OC)ccc31)[C@H](c1ccc(OCCO)cc1)N1[C@H](c3ccccc3)[C@H](c3ccccc3)OC(=O)[C@H]1[C@@H]2C(=O)N1CCN(c2ncccn2)CC1` here?
**A.** 1.45

**Q.** `CCOC(=O)[C@H]1C/C=C/C[C@H](C(=O)OCC)C(=O)O[C@H]2[C@@H](OC)O[C@H](CO)[C@@H](OC(=O)Nc3ccc(OC)cc3)[C@@H]2OC1=O` was tested. Which composite z-score did it give?
**A.** 1.49

**Q.** Which composite z-score does the source give for `O=C1O[C@@H](c2ccccc2)[C@@H](c2ccccc2)N2[C@@H](c3ccc(O)cc3)[C@]3(C(=O)Nc4ccc(C#CC5=CCCCC5)cc43)[C@@H](C(=O)N3CCN(c4ncccn4)CC3)[C@H]12` here?
**A.** 1.55

**Q.** How did the composite z-score turn out when `CCCCN1CC=CC23O[C@@H]4/C=C\CCC(C)OC(=O)C4[C@H]2C(=O)N(CCCCCCO)[C@@H]3C1=O` (stereo not given in full) was run?
**A.** -0.969

**Q.** For `CCOC(=O)C[C@H]1[C@H](OC(=O)c2ccc(-c3ccccc3)cc2)[C@@H](NC(=O)c2ccc3ccccc3n2)c2cc(OCCCO)ccc2N1C(=O)c1ccccc1`, which composite z-score is on record?
**A.** 1.52

**Q.** For `COc1ccc(NN2C(C(O)c3ccccn3)C=CC3C(=O)N(C4CCCCC4)C(=O)C32)cc1` (stereo not given), which composite z-score is on record?
**A.** 1.56

**Q.** `COc1cc(OC)c(C(O)C2C=CC3C(=O)N(c4ccccc4)C(=O)C3N2Nc2ccc(C#N)cc2)cc1Br` (stereo not given) was tested. Which composite z-score did it give?
**A.** 0.977

**Q.** Which composite z-score does the source give for `COc1ccc([Si](C)(C)[C@H]2[C@H](CCn3cc([C@H](O)c4ccccc4)nn3)O[C@@]3(C(=O)N(Cc4ccc(N5CCOC5=O)cc4)c4ccccc43)[C@@H]2C)cc1` here?
**A.** -0.562

**Q.** For `CCCCC(CC)C(O)C1C=CC2C(=O)N(c3ccccc3)C(=O)C2N1Nc1ccc([N+](=O)[O-])cc1` (stereo not given), which composite z-score is on record?
**A.** 1.55
